The test system of one assay is KB-3-1. Description: Cytotoxic Profiling of Annotated Libraries Using Quantitative High-Throughput Screening (AID 1296008). Also: potency is read from the fitted curve at half-maximal effect. As to max response: % is scaled to controls: 0 for no effect and ±100 for the full control effect. Particulars: Five cell lines viability, CellTiter-Glo ATP luminescence, 48-72 h; max response: active compounds read low. In outline:
(§1)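 Cytotoxicity was measured as CellTiter-Glo ATP luminescence, read after 10 min at room temperature. Compound treatment of the cells lasted 48 or 72 hr at 37 degrees Celsius in a qHTS format.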

The subject of a further assay is P94_40. Description: qHTS profiling for inhibitors of Plasmodium falciparum proliferation (AID 504749). Also: potency is read from the fitted curve at half-maximal effect. Particulars: P. falciparum in erythrocytes, SYBR Green DNA, 72 h; series mostly up to 28.7 µM. Summed up: (§2)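 SYBR Green fluorescence of parasite DNA, read after lysis and overnight dark incubation, measured growth over 72 h in erythrocyte culture at 0.3% parasitemia and 2.5% hematocrit. Data normalised to DMSO and 0.29 uM artemisinin, with plate-drift correction.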
For orientation: In qHTS, concentration-response curves come from the screen itself.

The subject of a further assay is PC15. The description is as above. Particulars: P. falciparum in erythrocytes, SYBR Green DNA, 72 h; series mostly up to 28.7 µM. Summed up:
as §2

In a further assay the test system is TAB109. Described as above. Particulars: P. falciparum in erythrocytes, SYBR Green DNA, 72 h; series mostly up to 28.7 µM. In outline: as §2
A further assay concerns W2. Described as above. Particulars: P. falciparum in erythrocytes, SYBR Green DNA, 72 h; series mostly up to 28.7 µM. In outline: as §2
The next assay concerns CRL-7250. Description: Cytotoxic Profiling of Annotated Libraries Using Quantitative High-Throughput Screening (AID 1296008). Also: potency is read from the fitted curve at half-maximal effect. As to max response: % is scaled to controls: 0 for no effect and ±100 for the full control effect. Particulars: Five cell lines viability, CellTiter-Glo ATP luminescence, 48-72 h; active compounds read low. Summed up: as §1
Background: ATP-based viability assays read luminescence as a measure of living cells.

A further assay has as its system HEK293. Described as above. Particulars: Five cell lines viability, CellTiter-Glo ATP luminescence, 48-72 h; max response: active compounds read low. In outline: as §1
Assay [1] has as its system HaCat. The assay is described as above. Particulars: Five cell lines viability, CellTiter-Glo ATP luminescence, 48-72 h; active compounds read low. Summed up: as §1
The test system of the next assay is NIH3T3. The description is as above. Particulars: Five cell lines viability, CellTiter-Glo ATP luminescence, 48-72 h; max response: active compounds read low. Summed up:
as §1

The subject of assay [2] is HACAT. Nature of the assay: qHTS assay to identify novel small-molecules to repurpose for Merkel cell carcinoma treatment (AID 1296009). Particulars: MCC and control cell lines, CellTiter-Glo viability, 72 h; at 44.8 µM (top of the series). Summed up: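 Cell viability, measured as CellTiter-Glo luminescence, was normalized between DMSO and no-cell wells. The cells had been exposed to 8- or 11-point compound dilutions for 72 hr at 37 degree celsius.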

For another assay, the system named is ICS. Nature of the assay: qHTS profiling for inhibitors of Plasmodium falciparum proliferation (AID 504749). Also: potency is read from the fitted curve at half-maximal effect. Particulars: P. falciparum in erythrocytes, SYBR Green DNA, 72 h; series mostly up to 28.7 µM. Summed up:
as §2

A further assay relates to JCK. The description is as above. Particulars: P. falciparum in erythrocytes, SYBR Green DNA, 72 h; series mostly up to 28.7 µM. In outline: as §2
The next assay relates to N140. The assay is described as above. Particulars: P. falciparum in erythrocytes, SYBR Green DNA, 72 h; series mostly up to 28.7 µM. In outline:
as §2

In a further assay the test system is P93_24. The description is as above. Particulars: P. falciparum in erythrocytes, SYBR Green DNA, 72 h; series mostly up to 28.7 µM. In outline: as §2
The subject of a further assay is PAD. The description is as above. Particulars: P. falciparum in erythrocytes, SYBR Green DNA, 72 h; series mostly up to 28.7 µM. Summed up:
as §2

For the next assay, the system named is PC26. The assay is described as above. Particulars: P. falciparum in erythrocytes, SYBR Green DNA, 72 h; series mostly up to 28.7 µM. Summed up:
as §2

The next assay has as its system PC49. The assay is described as above. Particulars: P. falciparum in erythrocytes, SYBR Green DNA, 72 h; series mostly up to 28.7 µM. In outline:
as §2

In a further assay the test system is SC27B. The assay is described as above. Particulars: P. falciparum in erythrocytes, SYBR Green DNA, 72 h; series mostly up to 28.7 µM. Summed up:
as §2

The next assay has as its system TAB113. Described as above. Particulars: P. falciparum in erythrocytes, SYBR Green DNA, 72 h; series mostly up to 28.7 µM. Summed up: as §2
The next assay relates to TAB165. The description is as above. Particulars: P. falciparum in erythrocytes, SYBR Green DNA, 72 h; series mostly up to 28.7 µM. Summed up:
as §2

Where “and” joins values, the source holds several entries; their conditions need not be identical. Equal values may be shown once. Records with an inconclusive call do not appear. A number with no mark means an inactive call. Calls of active or inactive are those of the source. Calls follow the shape of the dose curve; as a rule, active = well fitted inhibition curve with a large enough effect; inconclusive = small, poorly fitted or top-dose-only effect; inactive = flat fitted curve, though single readings scatter.
Also: nearly all actives have a fitted effect of over 60% in size.

As to `CO[C@H]1C[C@H](O[C@H]2[C@H](C)[C@@H](O[C@@H]3O[C@H](C)C[C@H](N(C)C)[C@H]3O)[C@@H](C)C[C@]3(CO3)C(=O)[C@H](C)[C@@H](O)[C@@H](C)[C@@H](C)OC(=O)[C@@H]2C)O[C@@H](C)[C@@H]1O`, the max response with KB-3-1 is 3.86%.
Take `CCCCCCCCCCCC(=O)OC[C@@H](O)C1OC[C@H](O)[C@H]1O` (stereo partly drawn): in the assay with KB-3-1, the max response was 3.33%.
Turning to `NC[C@@H]1CC[C@@H](N)[C@@H](O[C@H]2[C@H](O)[C@@H](O[C@H]3O[C@H](CO)[C@@H](O)[C@H](N)[C@H]3O)[C@H](N)C[C@@H]2N)O1`, the max response in the assay on KB-3-1 is 0.761%.
Take `OC[C@@H](O)C(O)[C@H](O)CO`: in the assay on KB-3-1, the max response was 2.54%.
Regarding `C[N@+]12CCCC[C@@H]1CCC(=C(c1cccs1)c1cccs1)C2`, in the assay on KB-3-1, the max response was -14.7%.
Consider `C/C(=C\C(=O)OCCCCCCCCC(=O)O)C[C@@H]1OC[C@H](C[C@@H]2O[C@H]2[C@@H](C)[C@H](C)O)[C@@H](O)[C@H]1O`, for which the Potency is 0.141 µM (active) in the assay on P94_40, 0.141 µM (active) with TAB109 and 0.19 µM (active) in the assay on W2. For the same compound, the Potency entry in the assay with PC15 was “inactive”. In addition, the max response in the assay with CRL-7250 is 4.39%; with HEK293, -15.8%; in the assay with HaCat [1] it was -2.01%; in the assay with KB-3-1 it was -2.38%; with NIH3T3, -3.66%.
Regarding `C=C1CC[C@H](O)CC1=C/C=C1\CCC[C@]2(C)[C@@H]([C@H](C)/C=C/[C@H](C)C(C)C)CC[C@@H]12`, the max response is -11.3% in the assay on CRL-7250; 7.88% and 8.32% with KB-3-1. The compound was classed as inactive in the assay with HaCat [1] and in the assay with HACAT [2].
On to `CC1CS(=O)(=O)CCN1/N=C/c1ccc([N+](=O)[O-])o1` (stereo not drawn), for which the max response in the assay on KB-3-1 is 1.84%.
Consider `CC(=O)Nc1ccc(NC(=S)NC(=O)c2ccc(C(C)(C)C)cc2)cc1`, for which the Potency in the assay with ICS is 12.6 µM (active); in the assay with W2, 7.57 µM (active); in the assay with HEK293 it was 0.651 µM (active); in the assay on KB-3-1 it was 4.11 µM (active); with NIH3T3 it was 16.4 µM (active). Moreover, the Potency result with JCK, in the assay with N140, in the assay on P93_24, in the assay with P94_40, in the assay on PAD and in the assay with PC26 was “inactive” in each case. The Potency entry in the assay with PC49, with SC27B and in the assay on TAB113 was “inactive” each time. Also, the max response with HaCat [1] is -11.2%.
`Nc1ccc(N=Nc2ccccc2)c(N)n1`: the Potency entry with ICS, in the assay with JCK, with P93_24, in the assay on P94_40, in the assay on PAD and in the assay with PC15 was “inactive” in each case. The Potency result in the assay with PC26, in the assay with PC49, in the assay with SC27B, in the assay with TAB113, in the assay with TAB165 and in the assay with W2 was “inactive” throughout. Also, in the assay on CRL-7250, the outcome was inactive. The max response with HEK293 was 4.3%; in the assay with HaCat [1], 0.77%; in the assay with KB-3-1, 1.52%; in the assay on NIH3T3 it was -0.826%.
Take `COc1cc2c(cc1OC)[C@@H](c1ccccc1)CN(C)CC2`: the max response with KB-3-1 is -3.02%.
For `CC(C)CN(C[C@@H](O)[C@H](Cc1ccccc1)NC(=O)O[C@@H]1CCOC1)S(=O)(=O)c1ccc(N)cc1`, in the assay with KB-3-1, the max response is 0.899%.
The same measure, in the same setting: the result for `CCC[C@@H]1C[C@@H](C(=O)N[C@@H]([C@H]2O[C@H](SC)[C@H](O)[C@@H](O)[C@H]2O)[C@H](C)Cl)N(C)C1` reads 4.39%.
In the case of `CCN(CC)CCOCCOC(=O)C(CC)(CC)c1ccccc1`, the result in the assay with CRL-7250, in the assay with HaCat [1] and in the assay on HACAT [2] was inactive. Also, the max response was -1.64% and -0.0412% with KB-3-1; 0.0854% in the assay on NIH3T3.
For the compound `CC(C)(C)c1ccc(CN2CCN(C(c3ccccc3)c3ccc(Cl)cc3)CC2)cc1` (stereo not drawn), the max response in the assay with CRL-7250 is 1.08%; in the assay on KB-3-1, 1.38% and -2.29%. The compound was classed as inactive in the assay with HaCat [1], in the assay with NIH3T3 and in the assay with HACAT [2].
Turning to `COc1ccc2nc(NC(=O)Nc3ccccc3)sc2c1`, the Potency with ICS was 7.94 µM (active). The Potency result in the assay with JCK, in the assay on P93_24, in the assay with P94_40, in the assay with PAD, in the assay on PC15 and with PC26 was “inactive” in each case. Further, the Potency result in the assay on PC49, in the assay with SC27B, with TAB109 and in the assay with TAB113 was “inactive” each time. The figures for the max response with CRL-7250, with KB-3-1 and in the assay on NIH3T3 were 1.89%, 36.1% and -17.1%, respectively. Also, the outcome with HaCat [1] and in the assay on HACAT [2] was inactive.
Take `O=C1/C(=C\c2cccs2)CCC/C1=C\c1cccs1`: in the assay with KB-3-1, the max response was 8.4%.
Turning to `CC1CCCC(C)N1NC(=O)c1ccc(Cl)c(S(N)(=O)=O)c1` (stereo not drawn), the max response with KB-3-1 is 1.28%.
Take `CN(C)CCCSc1ccccc1NC(=O)/C=C/c1ccccc1`: the Potency entry in the assay on ICS, in the assay with JCK, in the assay with N140, in the assay with P93_24, in the assay with P94_40 and in the assay on PAD was “inactive” throughout. The Potency result in the assay with PC15, in the assay on PC26, in the assay with PC49, in the assay on SC27B, with TAB113 and with TAB165 was “inactive” throughout. Further, the Potency in the assay with W2 is 6.01 µM (active). The max response was -4.07% in the assay on CRL-7250 and -0.0858% in the assay with KB-3-1. The outcome in the assay with HaCat [1] and with HACAT [2] was inactive.
Turning to `O=C(O)Cc1cc(I)c(Oc2ccc(O)c(I)c2)c(I)c1`, the Potency entry in the assay with ICS, in the assay with JCK, in the assay on N140, in the assay with P93_24, in the assay with P94_40 and in the assay on PAD was “inactive” throughout. Besides, the Potency entry with PC15, with PC26, in the assay on PC49, with SC27B, with TAB109 and in the assay on TAB113 was “inactive” throughout. Besides, the Potency result with TAB165 and with W2 was “inactive” each time. The outcome in the assay on CRL-7250, in the assay on HaCat [1], in the assay on NIH3T3 and in the assay on HACAT [2] was inactive. Besides, the max response with KB-3-1 was 1.68% and -7.08%.

Values taken from PubChem BioAssay (NCATS).
